This is a sample that favours compounds with a hit; in the whole collection about 6.6% have one here.
MK inhibit – blocks S. pneumoniae mevalonate kinase; purified MK, PK/LDH-coupled NADH absorbance 340 nm; inhibition, % at 10 µM; actives 0.48% (n = 65,000); AID 555;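 active = ranked among the strongest by inhibition in the single 10 µM screen, a fixed top-ranked set picked for dose follow-up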
DPM-DC inhibit – inhibitors of Streptococcus pneumoniae diphosphomevalonate decarboxylase | purified DPM-DC, PK/LDH coupled NADH fluorescence | calls only at 10 µM | actives 0.49% (n = 65,000) | AID 556;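 active = the 320 compounds with the highest percent inhibition in the single-dose primary screen, excluding strongly autofluorescent ones, cut at about 32% in these data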;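 note: kinetic rate of NADH fluorescence loss reporting ADP formed by the decarboxylase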
PMK inhibit – blocks S. pneumoniae phosphomevalonate kinase. inhibition, % at 10 µM. actives 0.49% (n = 65,000). AID 539. purified PMK, PK/LDH-coupled NADH absorbance 340 nm;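 active = top-ranked compounds by inhibition in the single 10 µM screen, taking a fixed number of the strongest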;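 note: 0% = full reaction with DMSO carrier and 100% = background rate without enzyme reaction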
Fluor 339 460 – intrinsic fluorescence of library compounds, ex339/em460 – biochemical, MLSMR library, data from DPM-DC assay, artefact control, profiling panel | compound autofluorescence, ex339/em460 nm, NADH buffer; active compounds read high; 1 = no-compound wells, NADH background | fluorescence fold increase at 10 µM | actives 5.5% (n = 65,000) | AID 709;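 active = at 10 µM, mean starting fluorescence two-fold or more over control wells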;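 note: signal is the first read of a kinetic run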
NADH enzymes – inhibitors of enzymes used to reach an NAD/NADH endpoint. actives 0.02% (n = 65,000). IC50, µM (highest dose often 10 µM), for the others: top-dose inhibition. coupled PK/LDH NADH assays, four targets;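 active = single-dose screening hits from any of four coupled enzyme assays that gave an IC50 when retested across doses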;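 note: the DPM-DC format reads NADH fluorescence rather than 340 nm absorbance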
Numbers without * were called inactive; i = inactive; / = not tested or not shown; + = active, no number.

SMILES	MK inhibit	DPM-DC inhibit	PMK inhibit	Fluor 339 460	NADH enzymes
O=c1o[nH]c(-c2ccccc2)c1C1=NCCCCC1	1.0	i	0.0	1	3.0%
Nc1cc(C(=O)O)ccc1Nc1ccccc1	5.0	+	10.0	1.79	10.0%
COC(=O)Cc1c(C)c2c(OCc3nn[nH]n3)cc(C)cc2oc1=O	0.0	/	0.0	3.78*	0.0%
CN(C)c1ccc(-c2nnn(CC(=O)Nc3ccccc3N3CCOCC3)n2)cc1	3.0	i	7.0	1.31	4.0%
N#Cc1c(-c2ccccc2)cc(-c2ccco2)c(C#N)c1N	8.0	/	0.0	2.26*	4.0%
Cn1c(O)c(C=Nc2ccc(Cc3ccncc3)cc2)c(=O)n(C)c1=O	3.0	i	4.0	1.02	2.0%
CC1CCN(Cc2c(C#N)c3ccccc3n2C)CC1	7.0	i	11.0	1.13	6.0%
N#CCc1nnc2n1-c1ccccc1CCC2	2.0	i	0.0	1.07	1.0%
CN(C)S(=O)(=O)c1cccc(CSc2cccc[n+]2[O-])c1	0.0	i	0.0	1.11	0.0%
CCN(CC)CCOC(=O)c1ccc(N=CC2=C(O)CC(C)(C)CC2=O)cc1	3.0	+	6.0	1	17.0%
O=C(NC1CCCCC1)c1cnn2c(C(F)(F)F)cc(-c3ccco3)nc12	0.0	i	14.0	2.55*	12.0%
CN(C(=O)c1cccc(C#N)c1)c1nnc(-c2ccccn2)s1	19.0	i	15.0	2.11*	12.0%
COc1ccc(C(=O)N2CCN(c3nc4cc(C)ccc4cc3C#N)CC2)c(OC)c1	6.0	i	6.0	1.41	2.0%
CCOC(=O)N1CCN(S(=O)(=O)c2ccc3c(c2)SC(C)C(=O)N3)CC1 (stereo unspecified)	7.0	i	12.0	1.14	6.0%
O=C(N1CCOCC1)N1CCN(S(=O)(=O)N2CCCCC2)CC1	8.0	i	9.0	1.1	6.0%
COc1cccc(N(C(=O)c2cccs2)c2nc3ccccc3s2)c1	0.0	i	15.0	1.15	7.0%
Cc1oc(C(=O)O)cc1COc1ccc2c3c(c(=O)oc2c1C)CCCC3	9.0	/	12.0	2.19*	11.0%
Cc1nc(CC(=O)N2CCN(c3cccc(C)c3C)CC2)cs1	7.0	i	13.0	1.04	7.0%
c1ccc(Cn2nnc3c(N4CCc5ccccc54)ncnc32)cc1	3.0	/	7.0	4.3*	5.0%
CC(C)C(c1nnnn1C1CCCC1)N1CCN(C(=O)c2ccco2)CC1 (stereo unspecified)	6.0	i	10.0	1.09	3.0%
CN1CCN(c2cc3c(c4c2[nH]c2ccccc24)C(=O)CC(C)(C)C3)CC1	5.0	/	9.0	2.09*	7.0%
O=C(CN1C(=O)c2ccccc2S1(=O)=O)NCCSC1CCCCC1	7.0	i	10.0	1.11	6.0%
CN(C(=O)c1ccno1)c1nnc(-c2ccccn2)s1	5.0	/	15.0	5.14*	10.0%
Cc1cc(-c2cc(-c3ccc(Cl)cc3)nc(N)c2C#N)co1	17.0	/	4.0	2.29*	11.0%
CCN(CCCNC(=O)CN(C)S(=O)(=O)c1ccc2c(c1)CCC(=O)N2)c1cccc(C)c1	8.0	i	6.0	1.1	5.0%
SMILES	MK inhibit	DPM-DC inhibit	PMK inhibit	Fluor 339 460	NADH enzymes
Cc1c(C(=O)Nc2ccc3oc(-c4cccnc4)nc3c2)oc2ccccc12	13.0	/	8.0	3.81*	11.0%
N=c1c(C(=O)NCc2ccc(F)cc2)cc2c(=O)n3ccccc3nc2n1CCCN1CCOCC1	1.0	/	14.0	2.95*	2.0%
COc1ccc(-c2onc3ccc(Cl)cc23)cc1OC	5.0	i	3.0	1.47	3.0%
N#CC1(c2ccccc2)CCCN1C(=O)c1ccc(Br)o1 (stereo unspecified)	4.0	i	10.0	1.13	5.0%
C=CCNS(=O)(=O)c1nc(C)c(Cl)c(C)c1C#N	2.0	i	5.0	1.12	2.0%
CCCc1nnc(NC(=O)CN2CCOCC2)s1	8.0	+	11.0	0.75	17.0%
OC1CN=C2CCCc3c2n(c2ccc(Cl)cc32)C1 (stereo unspecified)	12.0	/	6.0	3.83*	9.0%
CCN1CCCC1CNC(=O)c1cc2c(-c3ccc(Cl)cc3)nn(C)c2s1 (stereo unspecified)	6.0	/	3.0	2.13*	5.0%
N#Cc1sc2nc(-c3ccccc3)cc(-c3ccco3)c2c1N	10.0	i	8.0	1.32	6.0%
COc1ccc(OCCn2c(=N)n(CCO)c3ccccc32)cc1	4.0	i	3.0	1.05	4.0%
O=C(Nc1ccc2oc(-c3ccccc3Cl)nc2c1)c1ncn[nH]1	12.0	/	0.0	2.1*	6.0%
COc1cc2c(cc1NC(=O)CSCC(=O)O)oc1ccccc12	11.0	i	1.0	1.12	4.0%
Cc1noc(C)c1COC(=O)CCN1c2ccccc2Sc2ccccc21	3.0	i	13.0	0.84	12.0%
CCC(=O)N(Cc1ccc2c(c1)OCO2)Cc1cc2cc(OC)ccc2[nH]c1=O	17.0	i	18.0	1.72	15.0%
Cc1ccc(NCc2nnc(SCC(=O)NCCc3ccccc3)n2C)cc1	7.0	i	14.0	1	7.0%
Cc1ccc2cc(C(c3nnnn3CC3CCCO3)N3CCc4ccccc4C3)c(=O)[nH]c2c1 (stereo unspecified)	5.0	i	8.0	1.29	3.0%
CCCCN(CCCC)CCn1cnc2c([nH]c3ccc(OC)cc32)c1=O	0.0	/	11.0	2.3*	2.0%
Cc1cccc(-n2c(=O)[nH]c3c(C(N)=O)nc(CC(C)C)nc32)c1	0.0	/	9.0	5.11*	5.0%
COc1ccccc1NC(=O)c1ccccc1NS(=O)(=O)N1CCCC1	3.0	i	5.0	1.41	7.0%
CC12CCC(C(=O)N3CCN(Cc4ccccc4)CC3)(OC1=O)C2(C)C (stereo unspecified)	3.0	i	5.0	1.13	3.0%
COc1cccc(-c2nnc(SCC(=O)OC(C)C)n2Cc2ccco2)c1	3.0	i	2.0	1.09	2.0%
CCOc1ccc2[nH]c(=O)c(CN(CCO)C(=O)c3ccc(F)cc3)cc2c1	17.0	i	2.0	3.35*	15.0%
COc1cc(C(=O)NCCC(=O)NCCN2CCCCCC2)cc(OC)c1OC	0.0	i	20.0	1.07	7.0%
CN(C(=O)c1ccncc1)c1nnc(-c2ccccn2)s1	0.0	i	21.0	3.07*	15.0%
O=C1C(Cl)=C(NCC2CCCO2)C(=O)N1Cc1ccccc1 (stereo unspecified)	7.0	+	13.0	0.57	22.0%
CCN1CCn2c3c(c4cc(Cl)ccc42)CCCC31 (stereo unspecified)	9.0	i	11.0	1.2	7.0%
O=C(c1cc2ccccc2o1)c1cccs1	3.0	i	1.0	1.09	1.0%
O=C(c1cccs1)c1ccc(-c2cccs2)s1	8.0	i	14.0	2.37*	18.0%
COc1ccc(S(=O)(=O)N2CCOCC2)cc1C(=O)Nc1cc(C)on1	8.0	i	3.0	1.1	12.0%
Cc1cc(C)cc(N(CC(=O)NCc2ccco2)S(=O)(=O)c2c(C)noc2C)c1	8.0	i	14.0	1.05	9.0%

Assay outcomes: PubChem, SRMLSC
